Compounds without any hit were thinned out: in the full panel of roughly 83,000, 20% have a hit.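 Negative percent growth values reflect cell death: -40 means 40% of the cells present at the start died, and -100 means all died.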 Values without a mark were called inactive. Active and inactive are the calls of the source. The calls were made as follows: active = growth percent below 10; inactive = the rest.
The molecules below were run on MCF7 breast (assay: NCI-60 one-dose screen, 48 h (100 = growth as untreated, 0 = no growth, -100 = all killed)). Details: 10 µM unless noted.

| Compound | growth |
| --- | --- |
| [2H]C([2H])([2H])Oc1ccc(F)cc1/C=C/C(=O)/C=C(O)/C=C/c1cc(F)ccc1OC([2H])([2H])[2H] | 70% |
| C=CC(=O)Nc1ccc(Nc2nccc(-c3ccc(N4CCCC4)c(C#N)c3)n2)cc1 | 9.75% (active) |
| N#CC1=C(N)Oc2ccc3ccccc3c2C1c1ccc([N+](=O)[O-])cc1 (stereo not given) | 66% |
| CCOC(=O)c1nn(CC(O)c2ccccc2)c(NC(=O)Nc2cccc(F)c2)c1C (stereo not given) | 91.3% |
| Nn1c(=O)c(=O)[nH]c2c(cnn2-c2ccccc2)c1=O | 99.4% |
| O=[N+]([O-])c1cc(NS(=O)(=O)c2ccccc2)ccc1NS(=O)(=O)c1ccccc1 | 112% |
| C=C1C(=O)O[C@H]2[C@H]1CC/C(COC(=O)NCc1ccc(Cn3c(=O)sn(-c4ccc(C#N)cc4)c3=O)cc1)=C\CC[C@@]1(C)O[C@@H]21 | 27.5% |
| Cc1nc2c(c(=O)[nH]1)C(c1ccccc1)c1ccc3ccccc3c1O2 (stereo not given) | 11.4% |
| COC1=C(C)C(=O)N2[C@@H]1[C@H](c1ccccc1)OC21C=CC(=O)C=C1 | 7.61% (active) |
| COc1cccc(CCNc2ncnc3c2ncn3Cc2nnc3c4ccccc4c(Cl)nn23)c1 | 63% |
| Fc1ccc(Cn2cc(CSc3nc4ccccc4o3)nn2)cc1 | 93.8% |
| CC(=O)ON1CCCC(P(=O)(OCCSC(=O)C(C)(C)C)OCCSC(=O)C(C)(C)C)C1=O (stereo not given) | 13.9% |
| O=c1cc(-c2ccccc2)[nH]c2ncc(-c3ccc(F)cc3)n12 | 57.8% |
| COC(=O)c1ccc(NC(=O)Nc2ccc(C(=O)OC)cc2)cc1 | 96.1% |
| N#C/C(=C\c1ccc(-c2cccc(C(F)(F)F)c2)o1)c1ccccc1 | 25.7% |
| COc1ccc2cc(-c3ccnc4c(N=Nc5ccc(Cl)cc5)c(N)nn34)ccc2c1 | 97.3% |
| O=C(Cc1ccc(NC(=O)c2cccc(Cl)c2)cc1)NCc1ccccc1 | 22.1% |
| CCS/C(Nc1ccccc1)=C(\C#N)C(=O)Nc1ccc(OC)cc1 | 19% |
| CC[N+]1(CC)CC[N+]2(CCCC(C)CC2)CC1 (stereo not given) | 96% |
| COc1ccc(C(=O)/C=C/c2ccc(Cl)cc2)cc1S(=O)(=O)Nc1c(N)nc(SC)[nH]c1=O | 18.8% |

| Compound | growth |
| --- | --- |
| C=C1C(=O)O[C@H]2[C@H]1CC/C(COC(=O)/C=C/C(=O)OC/C1=C/CC[C@@]3(C)O[C@H]3[C@H]3OC(=O)C(=C)[C@@H]3CC1)=C\CC[C@@]1(C)O[C@@H]21 | 22.2% |
| O=C1/C(=C\c2cccc3nccnc23)SC(=S)N1CCc1ccc(O)cc1 | 94.4% |
| O=S(=O)(NCCNc1nccc(-c2c(-c3ccc(F)c(O)c3)nc3sccn23)n1)c1ccc(F)cc1 | 17.1% |
| CC/C=C\C[C@H](O)C/C=C1/C(=O)C=C[C@@H]1C/C=C\CCCC(=O)O | 13.9% |
| O=C1/C=C/[C@@H](O)[C@@H]2C[C@@H](O)C[C@H]2/C=C/CCC[C@H](CCO)O1 | -17.1% (active) |
| COc1cc(-c2nc3sccn3c2-c2ccnc(NCCNS(=O)(=O)c3ccc(Cl)cc3)n2)ccc1F | 17.7% |
| C#Cc1cccc(Nc2nc(C)nc3cc(NC(=O)CCl)ccc23)c1 | -68% (active) |
| O=C(NNC(=O)c1ccc(NC(=O)c2ccccn2)cc1)Nc1ccc2ccccc2c1 | 96% |
| CC1(C)C(N)=Nc2cc(OCCCN3Cc4ccccc4C3)c(OCC3CC3)cc21 | 50.4% |
| CN(CCC(=O)c1ccccc1)CCC(=O)c1ccccc1 | 70.2% |
| CCSc1oc(C)nc1[P+](c1ccccc1)(c1ccccc1)c1ccccc1 | 13.7% |
| C=CCC(CCCC)(C(=O)OCC)C(=O)OCC | 93% |
| Fc1cccc(-c2ccc3c(c2)C2(CCNCC2)CN3)c1 | 92.5% |
| CN(C)S(=O)(=O)Oc1ccc(-c2sc3cc(OS(=O)(=O)N(C)C)ccc3c2C(=O)c2ccc(OCCN3CCCCC3)cc2)cc1 | 26.4% |
| COc1cc2c(cc1OCCCCN1CCN(C(=S)SCCC(C#N)(c3ccccc3)c3ccccc3)CC1)N=C[C@@H]1CCCN1C2=O | -93.4% (active) |
| CC(C)(C)n1cc(-c2ccnc(NCCNS(=O)(=O)c3ccc(O)cc3)c2)c(-c2cccc(O)c2)n1 | 81.5% |
| O=S1(=O)C=C(c2ccccc2)C(c2ccccc2)=C1 | 6.2% (active) |
| CCN1C(=O)N(CC)C2C1NN=c1s/c(=C\c3cnc(C)n3C)c(=O)n12 (stereo not given) | 14.5% |
| CC(=O)O[C@H]1C[C@@H]2C(C)(C)C(=O)CC[C@@]2(C)c2ccc(C(C)C)cc21 | 107% |
| Cc1ccc2c(=O)cc(C(=O)Nc3sc4c(c3C(=O)NCc3cccnc3)CCCC4)oc2c1C | 96.8% |

From PubChem BioAssay (NCI)
